Results reported in PubChem BioAssay AID436 (Emory University Molecular Libraries Screening Center, 2006).
About 350 (0.49%) of roughly 72,000 compounds were called active. This is one part of a sample in which actives are shown more often than they occur.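 How the source made its calls: active means activity remaining at or below 50% of control, provided the compound also passes the data quality filters; inactive means the rest, including low values that fail the filters.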

biological target: Ubiquitin carboxyl-terminal hydrolase BAP1 (Homo sapiens) (UniProt Q92560); assay: BAP1 ubiquitin hydrolase activity blockers – biochemical, Ub-AMC fluorescence, kinetic, primary screen (AID 436); conditions: recombinant BAP1, Ub-AMC hydrolysis fluorescence kinetic; at 20 µM; hits give low values;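 further: 100% = DMSO wells rate and 0% = substrate alone blank rate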
Sequence (Q92560 whole entry, looked up): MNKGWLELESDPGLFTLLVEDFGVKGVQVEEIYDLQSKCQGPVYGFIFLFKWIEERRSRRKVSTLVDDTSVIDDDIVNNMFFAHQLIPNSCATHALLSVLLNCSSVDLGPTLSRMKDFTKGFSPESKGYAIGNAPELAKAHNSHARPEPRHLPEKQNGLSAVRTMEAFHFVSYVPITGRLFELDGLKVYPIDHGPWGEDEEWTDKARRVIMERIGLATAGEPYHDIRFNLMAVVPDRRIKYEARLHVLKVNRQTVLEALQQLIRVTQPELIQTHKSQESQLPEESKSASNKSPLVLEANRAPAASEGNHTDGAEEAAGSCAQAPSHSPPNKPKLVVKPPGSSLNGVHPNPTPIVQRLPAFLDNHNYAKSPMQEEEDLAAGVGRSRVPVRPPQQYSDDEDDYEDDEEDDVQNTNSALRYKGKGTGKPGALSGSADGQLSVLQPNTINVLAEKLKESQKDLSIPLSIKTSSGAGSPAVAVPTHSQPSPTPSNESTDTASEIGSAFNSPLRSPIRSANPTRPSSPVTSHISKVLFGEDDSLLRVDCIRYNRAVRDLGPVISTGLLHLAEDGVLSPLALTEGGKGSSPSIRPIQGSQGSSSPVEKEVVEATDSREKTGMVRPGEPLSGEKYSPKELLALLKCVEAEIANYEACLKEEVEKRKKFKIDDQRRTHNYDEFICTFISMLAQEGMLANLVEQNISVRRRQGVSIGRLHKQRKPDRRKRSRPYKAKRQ

Activity remaining (% of control), active:
CCCCNC(=O)c1c[nH]c2ccc(S(=O)(=O)Nc3ccc(OCC)cc3)cc2c1=O 32.9%

Activity remaining (% of control), inactive:
COc1ccc(C(=O)Nc2ccc3oc(-c4ccc(C)cc4)nc3c2)cc1[N+](=O)[O-] 77%
CCN(CC)S(=O)(=O)c1ccc(C(=O)Nc2nc3c(s2)C(=O)CC(C)(C)C3)cc1 55.1%
CC(=O)NCCN1C(=O)C(=O)/C(=C(/O)c2ccc(Cl)cc2)C1c1ccccc1F (configuration not stated) 108%
CCOC(=O)c1c(NC(=O)c2cc3ccccc3oc2=O)sc(C(=O)CC)c1C 49.7%
Cc1c(N=Cc2cc(Br)ccc2O)c(=O)n(-c2ccccc2)n1C 106%
N#Cc1c(NC(=O)CCCN2C(=O)c3ccccc3C2=O)oc(-c2ccccc2)c1-c1ccccc1 56.8%
Cn1c(=N)n(CC(O)c2cccs2)c2ccccc21 (configuration not stated) 85.6%
CN1C(=O)C(=O)/C(=C(/O)c2ccc(F)cc2)C1c1ccc(F)cc1 (configuration not stated) 58.4%
O=C(OCCN1C(=O)c2ccccc2C1=O)c1ccc([N+](=O)[O-])cc1 90.6%
CCCOc1ccc(C(=O)Nc2c(C)ccc3nsnc23)cc1 203%
O=C(Nc1cccc(-c2nc3ccccc3o2)c1)C1CCCCC1 79.6%
Clc1ccc2[nH]c3ccccc3c2c1 65%
O=C(Nc1ccccc1F)c1ccc([N+](=O)[O-])cc1Cl 205%
CC(C)(C)C(=O)Nc1ccc(C(=O)Nc2ccc(Sc3ccc([N+](=O)[O-])cc3)cc2)cc1 57.4%
Cc1cc(C)cc(NC(=O)CCN2C(=O)c3ccccc3C2=O)c1 49.9%
COc1ccc(C(=O)Nc2c[nH]c(=O)[nH]c2=O)cc1OC 54.8%
NC(=O)c1c(NC(=O)CCCCCN2C(=O)c3ccccc3C2=O)sc2c1CCC2 140%
O=C(O)CCC(=O)Nc1ccc([N+](=O)[O-])cc1 64.9%
O=[N+]([O-])c1ccc(C=Nc2nc3c(s2)CCCC3)cc1 113%
O=C(NCc1ccccc1)c1nn2c(C(F)(F)F)cc(-c3ccccc3)nc2c1Br 70%
N#CCSc1nc2ccccc2c(=O)n1-c1ccccc1 109%
O=C(Cn1c(=O)sc2ccccc21)Nc1nc2c(s1)CCCC2 79.8%
Cc1nc2sc3ccccc3c2s1 122%
COc1ccc(C2CC(c3c(-c4ccccc4)c4cc(Br)ccc4[nH]c3=O)=NN2C(=O)c2ccncc2)cc1 (configuration not stated) 97.8%
Cc1ccc(C=Cc2ccncc2)cc1 139%
CCOC(=O)C1C(=O)C=C(C=Cc2cccs2)CC1c1ccccc1 (configuration not stated) 107%
